Reference: PubChem BioAssay (NCI)
This is part of a sample that, as a whole, favours compounds with a hit. Of some 83,000 tested, about 20% had one in any assay.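 96-well plates, one dose, 48 hours. Percent growth reported; active if below 10.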 Active and inactive are the calls of the source.

Columns and labels:
Test in all cases: NCI-60 one-dose screen, 48 h (100 = growth as untreated, 0 = no growth, -100 = all killed)
Details in all cases: 10 µM unless noted
[1] = system: NCI-H23 lung
[2] = system: NCI-H226 lung
[3] = system: NCI-H322M lung
[4] = system: HOP-62 NSCLC
[5] = system: NCI-H460 lung
[6] = system: HOP-92 NSCLC
[7] = system: NCI-H522 lung
[8] = system: A549/ATCC NSCLC
[9] = system: 786-0 renal
[10] = system: COLO 205 colon
[11] = system: DU-145 prostate
[12] = system: K-562 leukemia
[13] = system: MALME-3M melanoma
[14] = system: RXF 393 renal
[15] = system: SF-268 CNS
[16] = system: SF-295 CNS
[17] = system: SF-539 CNS
[18] = system: UACC-257 melanoma
[19] = system: M14 melanoma

Measured: growth

CC1=C(C(=O)OCc2ccccc2)C(c2ccc(-n3cncn3)cc2)n2c(nc3ccccc32)N1 (centres undefined)
inactive: [1] 86% | [2] 77.6% | [3] 83.5% | [4] 64.6% | [5] 28.1% | [6] 73.9% | [7] 19.3% | [8] 60.1% | [9] 69.2% | [10] 37.9% | [11] 67.7% | [12] 14.3% | [13] 50.9% | [14] 52.2% | [15] 71.5% | [16] 19.9% | [17] 38.3% | [18] 51.5% | [19] 50.5%

O=C(O)c1ccc(-c2ccc(/C=N/NC(=O)c3[nH]c4ccc(Br)cc4c3-c3ccccc3)s2)cc1
inactive: [2] 22.8% | [3] 20.4% | [4] 28.5% | [8] 23.1% | [9] 16.5% | [10] 23.6% | [11] 28.2% | [12] 22.5% | [15] 21.1% | [18] 44.3% | [19] 28.2%
active: [1] 8.04% | [5] 0.163% | [6] -4.63% | [7] -1.38% | [13] -8.14% | [14] -24.4% | [16] -11.9% | [17] 1.96%

Clc1cccc(Cl)c1/C=C/c1cc(/C=C/c2ccc(Br)cc2)c2ccccc2n1
inactive: [1] 98.2% | [2] 93% | [3] 89.7% | [4] 94% | [5] 99.5% | [6] 86.2% | [7] 97.9% | [8] 98.2% | [9] 92.2% | [10] 117% | [11] 110% | [12] 99.5% | [13] 91.8% | [14] 83.4% | [15] 110% | [16] 99.2% | [17] 95.7% | [18] 105% | [19] 101%

CSc1ccccc1NC(=O)c1ccc2nn(/C(C#N)=C/c3ccccn3)nc2c1
active: [1] -83.9% | [2] -96.8% | [4] 0.554% | [5] -36.9% | [6] -23.8% | [7] -92.7% | [8] 0.0722% | [9] -96.5% | [10] -84% | [11] -99.5% | [12] -10.1% | [13] -89% | [14] -95.8% | [16] -21.9% | [17] -93.1% | [18] -91% | [19] -88.1%
inactive: [3] 25.3% | [15] 14.6%

C[C@H](Nc1nc(NCCc2ccccc2)nc2ccccc12)c1ccccc1
active: [1] -85.2% | [2] -80.4% | [3] -55.9% | [4] -90.3% | [5] -75.3% | [6] -81.1% | [7] -82.9% | [8] -33.2% | [9] -87.3% | [10] -93.7% | [11] -85.6% | [12] -43.9% | [13] -91.7% | [14] -90.5% | [15] -70.4% | [16] -95.8% | [17] -96.2% | [18] -76% | [19] -84.5%

CSc1ccccc1NC(=O)c1ccc2nnn(/C(C#N)=C/c3ccccn3)c2c1
inactive: [3] 40.5%
active: [1] -96.6% | [2] -94.6% | [4] 6.29% | [5] -44% | [6] -80.8% | [7] -96.4% | [8] -27.2% | [9] -98.5% | [10] -83.1% | [11] -97.9% | [12] 1.03% | [13] -94.7% | [14] -98.8% | [15] 6.52% | [16] 2.24% | [17] -100% | [18] -89.8% | [19] -93.6%

N#Cc1c(-c2ccccc2Cl)cc(-c2c[nH]c3ccccc23)[nH]c1=O
inactive: [1] 69.9% | [2] 64.3% | [3] 72.9% | [4] 67.2% | [5] 65.9% | [6] 44.9% | [7] 70.8% | [8] 77.5% | [9] 68.8% | [10] 114% | [11] 66% | [12] 20% | [13] 57.2% | [14] 48.7% | [15] 80% | [16] 75.8% | [17] 52.2% | [18] 82.3% | [19] 64.1%

COc1cc(-c2ccc(/C=N/NC(=O)c3[nH]c4ccc(Br)cc4c3-c3ccccc3)s2)cc(OC)c1OC
active: [17] 6.55%
inactive: [1] 68.2% | [2] 54.4% | [3] 90.2% | [4] 74.2% | [5] 75.7% | [6] 69.7% | [7] 83.2% | [8] 77.1% | [9] 58.3% | [10] 108% | [11] 86.4% | [12] 89.6% | [13] 86.7% | [14] 82.4% | [15] 67.8% | [16] 49.6% | [18] 100% | [19] 82.5%

CC(=O)Nc1cccc(Nc2nc(N[C@H]3CCCc4ccccc43)c3ccccc3n2)c1
inactive: [1] 104% | [2] 111% | [3] 103% | [4] 102% | [5] 104% | [6] 110% | [7] 97.5% | [8] 104% | [9] 106% | [10] 109% | [11] 104% | [12] 94.2% | [13] 102% | [14] 120% | [15] 95.5% | [16] 97.3% | [17] 97.2% | [18] 102% | [19] 101%

N#Cc1c(-c2ccc(Br)cc2)nc2n[nH]c(-c3ccc(Br)cc3)c2c1-c1ccc(F)cc1
inactive: [1] 92.6% | [2] 87.5% | [3] 90.6% | [4] 87.9% | [5] 106% | [6] 112% | [7] 94.1% | [8] 99.7% | [9] 102% | [10] 92.1% | [11] 116% | [12] 76.4% | [13] 86.2% | [14] 102% | [15] 129% | [16] 98.9% | [17] 97.4% | [18] 103% | [19] 97.7%

N#Cc1c(-c2cccc3ccccc23)cc(-c2cccc(OCC(=O)O)c2)[nH]c1=O
inactive: [1] 97.7% | [2] 93.6% | [3] 96.1% | [4] 105% | [5] 101% | [6] 98.6% | [7] 97.9% | [8] 94.6% | [9] 101% | [10] 106% | [11] 105% | [12] 94.2% | [13] 87.3% | [14] 105% | [15] 96.6% | [16] 101% | [17] 95.5% | [18] 97.8% | [19] 93.6%

COc1ccc(-c2cc(C(=O)NCc3ccccc3)nn2-c2ccc(S(C)(=O)=O)cc2)cc1OC
inactive: [1] 105% | [2] 98.5% | [3] 122% | [4] 99.7% | [5] 108% | [6] 73% | [7] 87.4% | [8] 93.8% | [9] 98.6% | [10] 116% | [11] 105% | [12] 105% | [13] 108% | [14] 110% | [15] 97.3% | [16] 98.1% | [17] 95.2% | [18] 105% | [19] 111%

COc1cc(-c2cc(-c3cccc(OCC(=O)O)c3)[nH]c(=O)c2C#N)cc(OC)c1OC
inactive: [1] 101% | [2] 98.2% | [3] 91% | [4] 99.1% | [5] 111% | [6] 85.4% | [7] 104% | [8] 100% | [9] 95.8% | [10] 119% | [11] 111% | [12] 89.8% | [13] 95.9% | [14] 100% | [15] 110% | [16] 97.6% | [17] 93% | [18] 105% | [19] 97.6%

CC(C)c1ccc2c(N)c(C(=O)Nc3cccc(C(F)(F)F)c3)sc2n1
active: [12] 8.51%
inactive: [1] 90.5% | [2] 69.3% | [3] 81.2% | [4] 62.6% | [5] 67.7% | [6] 82.7% | [7] 48.8% | [8] 78.8% | [9] 67.9% | [10] 48.2% | [11] 73.4% | [13] 80.3% | [14] 42.1% | [15] 94.2% | [16] 64.9% | [17] 66.6% | [18] 90.1% | [19] 32.8%

CNC(=O)c1cc(Oc2ccc3nc(NC(=O)Nc4cccc(OC(F)(F)F)c4)sc3c2)ccn1
inactive: [3] 47.8% | [5] 29.9% | [7] 26.6% | [8] 35.2% | [10] 68.2% | [11] 36.8% | [12] 47.1% | [15] 11.8% | [18] 47.9% | [19] 44.8%
active: [1] 6.71% | [2] -24.5% | [4] -71.7% | [6] -63% | [9] -50.7% | [13] -25.2% | [14] -40.1% | [16] -18.9% | [17] -57.8%

O=C(/C=C/c1ccc(-c2ccccc2)cc1)c1nc2ccccc2n1Cc1ccc(F)cc1
inactive: [1] 47.5% | [3] 64.5% | [4] 36.1% | [5] 36.5% | [6] 35.4% | [7] 64.1% | [8] 61.9% | [9] 30.7% | [10] 48.9% | [11] 54.4% | [12] 21.7% | [14] 13.6% | [15] 62.4% | [16] 40.4% | [18] 49.5% | [19] 39.6%
active: [2] -13.9% | [13] 0% | [17] -15.9%
